We go through seven compounds from PubChem BioAssay (Tox21).

Where “and” joins values, the source holds several entries; their conditions need not be identical. Identical values can stand only once. Records with an inconclusive call do not appear. Calls of active or inactive are those of the source. Unless noted, calls follow the shape of the full dose curve.

A short description of test [1]: Nuclear factor erythroid 2-related factor 2/antioxidant responsive element (Nrf2/ARE) small molecule agonists: qHTS cell viability counter screen in human keratinocytes (AID 1919968; active = well fitted curve in the direction sought with a large enough effect in the repeat runs; an effect the other way counts as inactive or inconclusive; also: nearly all actives have a fitted effect of over 55% in size). Put shortly: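 Measured as CellTiter-Fluor fluorescence, this readout tracks cytotoxicity in the same wells as the ARE-luciferase screen. HaCaT reporter cells (1,500/well) received compounds after a 5 h pre-incubation and were exposed for 23 h.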

The nature of test [2]: Nuclear factor erythroid 2-related factor 2/antioxidant responsive element (Nrf2/ARE) small molecule agonists: luciferase reporter gene qHTS assay in human keratinocytes (AID 1919969). Also: nearly all actives have a fitted effect of over 35% in size. Also: potency is read from the fitted curve at half-maximal effect.
The target of test [3] is Gonadotropin-releasing hormone receptor (Homo sapiens) (UniProt P30968). In words: Human gonadotropin-releasing hormone receptor (GnRHR) small molecule agonists, calcium flux assay in GnRHR-HEK293 cells (AID 1920063). Also: nearly all actives have a fitted effect of over 35% in size. Put shortly: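 Fluorescence kinetics (480 nm excitation, 540 nm emission; 3 min, 1 s steps) report calcium mobilisation in human GnRHR-HEK293 cells in agonist mode. Dye incubation: 1 h, 37 C.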

The target of test [4] is KiSS-1 receptor (Homo sapiens) (UniProt Q969F8). In words: Human kisspeptin (KISS1R) small molecule agonists, calcium flux assay in KISS1R-HEK293 cells (AID 1920064; active = well fitted curve in the direction sought with a large enough effect in the repeat runs; an effect the other way counts as inactive or inconclusive). An outline of the steps: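 Measures KISS1R agonism through calcium-sensitive dye fluorescence in stably transfected HEK293 cells, read for 3 min after pin-tool compound delivery; 15-point titrations in triplicate.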
In general terms: Calcium assays in cells follow changes in intracellular calcium, usually with a dye or a luminescent sensor.

Test [5] in a line: p53 small molecule agonists, cell-based qHTS assay with human liver microsomes (AID 1963577). An outline of the steps:
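Fluorescence of the beta-lactamase reporter in p53RE-bla cells, detected with LiveBLAzer substrate (2 h, room temperature, dark), served as the read-out after 16 h compound exposure at 37 C with human liver microsomes and NADPH, each 0.5 mg/mL final.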

Test [6] is described as follows: p53 small molecule agonists, cell-based qHTS assay with rat liver microsomes (AID 1963578). An outline of the steps: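 Cells carrying a p53 response element–beta-lactamase reporter were plated and rested 5 h, then dosed with compound in DMSO plus rat liver microsomes and NADPH, each at 0.5 mg/mL final. After 16 h at 37 C, LiveBLAzer substrate was added for 2 h.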
Background: qHTS replaces the single test concentration by a dilution series.

Test [7] is described as follows: p53 small molecule agonists, cell-based qHTS assay with human liver microsomes: qHTS cell viability counter screen (AID 1963579). Also: nearly all actives have a fitted effect of over 45% in size. Put shortly:
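Cytotoxicity counter screen: p53RE-bla, 4,000 cells/well; 5 h settle, 37 C/5% CO2; cpd + HLM 0.5 mg/mL + NADPH 0.5 mg/mL (final); 16 h, 37 C; CellTiter-Glo, 30 min RT, luminescence.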

Test [8] in a line: p53 small molecule agonists, cell-based qHTS assay with rat liver microsomes: qHTS cell viability counter screen (AID 1963580). Also: nearly all actives have a fitted effect of over 45% in size. Put shortly:
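In HCT-116 cells carrying a p53 response element-bla reporter, compounds were metabolically activated in situ by rat liver microsomes with NADPH over 16 h. Cell ATP content then served as the cytotoxicity measure.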

Test [9] in a line: p53 small molecule agonists, cell-based qHTS assay: qHTS cell viability counter screen (AID 1963581). Also: nearly all actives have a fitted effect of over 45% in size. An outline of the steps: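 In the same plates used for the p53 bla reporter, HCT-116 cells given compounds for 16 h at 37 C received CellTiter-Glo; luminescence was recorded 30 min later at room temperature.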
A short description of test [10]: p53 small molecule agonists, cell-based qHTS assay (AID 1963582; active = well fitted activation curve with a large enough effect in the signal ratio in the repeat runs, not every such curve was filed as active; the % refers to the signal ratio). Put shortly: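 Compounds are pin-transferred in DMSO onto p53RE-bla cells and incubated 16 h at 37 C. The B/G FRET beta-lactamase substrate is then applied for 2 h at RT and fluorescence recorded.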
Test [11] has as its target 5-hydroxytryptamine receptor 2A (Homo sapiens) (UniProt P28223). In words: 5-hydroxytryptamine receptor 2A (HTR2A) small molecule antagonists, cell-based qHTS assay (AID 1963586). Also: nearly all actives have a fitted effect of over 45% in size. Put shortly:
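Antagonist-mode intracellular calcium assay: DOI (4 nM) added after 5 min compound pre-incubation at room temperature to dye-loaded HTR2A-CHO cells. Fluorescence followed for 3 min, sampled every second.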

Test [12] shares this target. In words: 5-hydroxytryptamine receptor 2A (HTR2A) small molecule agonists, cell-based qHTS assay (AID 1963587). Also: nearly all actives have a fitted effect of over 30% in size. An outline of the steps: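 HTR2A-CHO cells, plated 18 h at 37 C/5% CO2, dye-loaded 1 h at 37 C; compounds in DMSO added by pin tool (agonist mode). Intracellular calcium flux read as kinetic fluorescence on FDSS over 2 min at 1 s intervals.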
Test [13] deals with Muscarinic acetylcholine receptor M1 (Homo sapiens) (UniProt P11229). In words: Cholinergic receptor muscarinic 1 (CHRM1) small molecule antagonists, cell-based qHTS assay (AID 1963588). Also: nearly all actives have a fitted effect of over 40% in size. An outline of the steps:
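CHRM1-CHO calcium-flux assay, antagonist mode. Cells were seeded 18 h, dye-loaded 1 h at 37 C and given compound for 5 min at RT, then acetylcholine was added at 50nM. FDSS fluorescence was read 3 min; 15 concentrations, three runs.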

The target is the same in test [14]. In words: Cholinergic receptor muscarinic 1 (CHRM1) small molecule agonists, cell-based qHTS assay (AID 1963589). Also: nearly all actives have a fitted effect of over 35% in size. Put shortly: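 Each compound was tested at 15 concentrations across three independent runs on dye-loaded CHO cells stably expressing human CHRM1, reading intracellular calcium fluorescence kinetically at 1 sec intervals.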
Test [15] is described as follows: cAMP Responsive Elements (CRE) small molecule agonists, cell-based qHTS assay (AID 1963590). Put shortly: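 Cell line: CRE-bla HEK 293T; medium DMEM/10% dialyzed FBS/0.1 mM NEAA/1 mM pyruvate/25 mM HEPES; 3 h compound exposure; beta-lactamase FRET readout after 2 h substrate loading at RT.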
The nature of test [16]: cAMP Responsive Elements (CRE) small molecule antagonists, cell-based qHTS assay (AID 1963591; active = well fitted inhibition curve with a large enough effect in the signal ratio in the repeat runs, not every such curve was filed as active; the % refers to the signal ratio). An outline of the steps: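 Inhibition of NKH477-driven (0.25 uM final) CRE-beta-lactamase signal in HEK293T cells, 3 h compound exposure at 37 °C, detected by FRET substrate fluorescence.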
The target in test [17] is Beta-2 adrenergic receptor (Homo sapiens) (UniProt P07550). In words: Adrenergic beta2 receptor (ADRB2) small molecule antagonists, cell-based qHTS assay (AID 1963592). Also: series mostly up to about 92 µM; nearly all actives have a fitted effect of over 50% in size. An outline of the steps:
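Cells (CHO, stable ADRB2 overexpression) incubated 18-20hr at 37C; compounds added from DMSO; agonist mix (1nM isoproterenol, 100uM IBMX, 25uM Ro-20-1724) added; 0.5hr RT; d2-cAMP and anti-cAMP-cryptate added; 1hr RT; 665/615 nm read.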

Test [18] deals with D(2) dopamine receptor (Homo sapiens) (UniProt P14416). In words: Dopamine D2 receptor (DRD2) small molecule agonists, cell-based qHTS assay (AID 1963594). Also: nearly all actives have a fitted effect of over 35% in size. Put shortly: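 HEK293 cells stably expressing DRD2 were cultured 24 h at 37 C, then given Ro20-1724 (0.1 mM final) and compounds for 10 min at room temperature. NKH477 (200nM) was then added for 30 min. cAMP was read by HTRF.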

The target of test [19] is Beta-2 adrenergic receptor (Homo sapiens) (UniProt P07550). In words: Adrenergic beta2 receptor (ADRB2) small molecule agonists, cell-based qHTS assay (AID 1963593).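 Also: CHO cells stably overexpressing human ADRB2.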 An outline of the steps: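 CHO cells stably over-expressing ADRB2 were plated overnight at 37C, then dosed with compounds plus a stimulation mix containing 100uM IBMX and 25uM Ro-20-1724 for 0.5hr at room temperature. cAMP was measured by HTRF competition, 1hr.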

For test [20], the target named is D(2) dopamine receptor (Homo sapiens) (UniProt P14416). In words: Dopamine D2 receptor (DRD2) small molecule antagonists, cell-based qHTS assay (AID 1963595; active = well fitted inhibition curve with a large enough effect in the signal ratio in the repeat runs, with a control signal flat; the % refers to the signal ratio). Put shortly:
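Stable D2 receptor HEK293 line, 24 h after seeding. Compound preincubated 10 min, then quinpirole (12 nM) with forskolin analogue NKH477 (200 nM), 30 min, room temperature. Detection by time-resolved FRET of cAMP.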

Sequence of Gonadotropin-releasing hormone receptor (Homo sapiens) (P30968 whole entry, looked up): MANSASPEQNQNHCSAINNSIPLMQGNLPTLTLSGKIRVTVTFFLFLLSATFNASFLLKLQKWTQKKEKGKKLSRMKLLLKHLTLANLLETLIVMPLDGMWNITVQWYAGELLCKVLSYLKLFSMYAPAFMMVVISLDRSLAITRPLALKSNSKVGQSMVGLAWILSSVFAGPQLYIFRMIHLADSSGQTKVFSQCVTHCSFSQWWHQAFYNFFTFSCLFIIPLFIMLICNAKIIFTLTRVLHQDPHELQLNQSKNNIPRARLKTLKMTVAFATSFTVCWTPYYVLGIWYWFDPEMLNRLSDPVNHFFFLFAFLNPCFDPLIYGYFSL
Sequence of Beta-2 adrenergic receptor (Homo sapiens) (P07550 whole entry, looked up): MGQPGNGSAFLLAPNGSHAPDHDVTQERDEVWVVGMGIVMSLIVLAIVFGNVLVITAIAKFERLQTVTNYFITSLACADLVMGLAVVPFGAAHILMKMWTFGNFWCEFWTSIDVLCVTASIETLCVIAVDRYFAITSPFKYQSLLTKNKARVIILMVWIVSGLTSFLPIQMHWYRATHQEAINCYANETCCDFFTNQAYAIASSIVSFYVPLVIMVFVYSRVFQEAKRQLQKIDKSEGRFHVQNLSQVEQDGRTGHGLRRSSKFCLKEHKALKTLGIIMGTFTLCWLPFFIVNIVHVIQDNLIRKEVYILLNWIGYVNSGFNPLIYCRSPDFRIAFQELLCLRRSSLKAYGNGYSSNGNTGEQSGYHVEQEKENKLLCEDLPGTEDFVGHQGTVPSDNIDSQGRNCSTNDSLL
Sequence of Muscarinic acetylcholine receptor M1 (Homo sapiens) (P11229 whole entry, looked up): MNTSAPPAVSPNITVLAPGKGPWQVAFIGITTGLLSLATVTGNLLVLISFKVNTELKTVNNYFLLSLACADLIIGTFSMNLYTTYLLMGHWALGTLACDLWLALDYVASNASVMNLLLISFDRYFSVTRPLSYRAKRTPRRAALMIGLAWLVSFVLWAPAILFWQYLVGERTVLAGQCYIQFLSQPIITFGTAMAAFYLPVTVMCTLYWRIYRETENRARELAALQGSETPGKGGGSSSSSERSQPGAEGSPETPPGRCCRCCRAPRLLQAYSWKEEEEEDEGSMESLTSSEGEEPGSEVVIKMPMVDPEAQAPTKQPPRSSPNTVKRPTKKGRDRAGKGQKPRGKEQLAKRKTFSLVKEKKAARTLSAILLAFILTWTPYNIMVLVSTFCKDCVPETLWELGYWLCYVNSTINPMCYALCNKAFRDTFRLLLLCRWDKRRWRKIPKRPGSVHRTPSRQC
Sequence of D(2) dopamine receptor (Homo sapiens) (P14416 whole entry, looked up): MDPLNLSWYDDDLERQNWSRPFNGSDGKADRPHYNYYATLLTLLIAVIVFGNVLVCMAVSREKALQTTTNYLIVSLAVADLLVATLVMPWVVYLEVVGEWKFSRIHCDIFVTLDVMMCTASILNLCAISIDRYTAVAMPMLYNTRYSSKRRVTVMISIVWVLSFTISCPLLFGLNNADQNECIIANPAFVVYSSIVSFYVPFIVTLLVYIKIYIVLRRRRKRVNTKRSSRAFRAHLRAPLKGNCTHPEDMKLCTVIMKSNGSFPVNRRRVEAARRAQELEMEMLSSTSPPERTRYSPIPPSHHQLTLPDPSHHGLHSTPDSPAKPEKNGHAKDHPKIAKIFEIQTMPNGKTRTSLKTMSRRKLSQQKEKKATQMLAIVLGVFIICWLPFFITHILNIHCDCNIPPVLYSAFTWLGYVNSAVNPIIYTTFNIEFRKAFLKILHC
Sequence of 5-hydroxytryptamine receptor 2A (Homo sapiens) (P28223 whole entry, looked up): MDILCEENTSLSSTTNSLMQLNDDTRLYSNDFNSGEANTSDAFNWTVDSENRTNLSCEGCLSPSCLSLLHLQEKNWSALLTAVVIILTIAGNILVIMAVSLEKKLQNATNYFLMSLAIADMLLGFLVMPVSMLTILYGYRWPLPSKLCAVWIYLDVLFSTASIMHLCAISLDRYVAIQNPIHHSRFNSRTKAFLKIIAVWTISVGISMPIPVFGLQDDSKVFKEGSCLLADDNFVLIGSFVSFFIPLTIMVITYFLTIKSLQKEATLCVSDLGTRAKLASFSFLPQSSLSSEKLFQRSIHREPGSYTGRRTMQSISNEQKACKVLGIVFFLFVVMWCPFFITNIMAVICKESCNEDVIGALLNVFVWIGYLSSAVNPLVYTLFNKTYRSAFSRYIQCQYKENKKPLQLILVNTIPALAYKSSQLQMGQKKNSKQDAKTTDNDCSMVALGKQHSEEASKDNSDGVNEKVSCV
Sequence of KiSS-1 receptor (Homo sapiens) (Q969F8 whole entry, looked up): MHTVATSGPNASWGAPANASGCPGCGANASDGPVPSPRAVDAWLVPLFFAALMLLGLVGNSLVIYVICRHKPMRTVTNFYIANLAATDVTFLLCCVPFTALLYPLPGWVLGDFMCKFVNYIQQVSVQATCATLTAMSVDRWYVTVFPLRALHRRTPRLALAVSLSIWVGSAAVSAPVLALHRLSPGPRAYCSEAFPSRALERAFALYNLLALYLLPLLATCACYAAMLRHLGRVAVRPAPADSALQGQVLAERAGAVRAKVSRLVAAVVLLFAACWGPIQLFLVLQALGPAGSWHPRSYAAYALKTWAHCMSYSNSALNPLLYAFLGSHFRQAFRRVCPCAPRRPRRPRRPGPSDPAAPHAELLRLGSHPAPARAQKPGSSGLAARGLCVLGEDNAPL

On to `O=C/C=C/c1ccco1`, for which the Potency entry in test [1], in test [2], in [3], in test [4], in test [5] and in [6] was “inactive” each time. For the same compound, the Potency entry in test [7], in test [8], in test [9], in test [10], in test [11] and in [12] was “inactive” each time. The Potency entry in test [13], in test [14], in test [15], in [16], in test [17] and in test [18] was “inactive” each time.
With `CC1(C)C(C=C(Cl)Cl)C1C(=O)OC(C#N)c1ccc(F)c(Oc2ccccc2)c1` (configuration not stated), the Potency entry in test [1], in [2], in test [3], in test [4], in test [5] and in test [6] was “inactive” each time. The Potency entry in test [7], in test [8], in test [9], in test [10], in test [11] and in test [12] was “inactive” throughout. The Potency entry in test [13], in test [14], in test [15], in [16], in [17] and in [18] was “inactive” in each case.
Turning to `CCCN(CCC)c1c([N+](=O)[O-])cc(C(C)C)cc1[N+](=O)[O-]`, the Potency entry in test [1], in test [3], in [4], in [5], in test [6] and in test [7] was “inactive” throughout. Further, the Potency result in test [8], in test [9], in [10], in test [11], in test [12] and in test [13] was “inactive” in each case. In addition, the Potency result in [14], in test [15], in test [16], in test [17], in test [19] and in [18] was “inactive” in each case. Further, in test [20], the Potency entry was “inactive”. Besides, in [2], the Potency was 9.48 µM (active) and 15.4 µM (active).
Consider `Oc1ccc(Cl)c(Cl)c1`, for which the Potency result in [1], in test [2], in [3], in test [4], in [5] and in test [7] was “inactive” throughout. For the same compound, the Potency result in test [8], in [9], in [10], in test [11], in test [12] and in test [13] was “inactive” in each case. Besides, the Potency result in test [14], in test [15], in [16], in test [17], in [18] and in [20] was “inactive” in each case.
`CCC(C)n1c(=O)[nH]c(C)c(Br)c1=O` (configuration not stated): the Potency result in test [1], in [2], in test [3], in test [4], in test [6] and in test [7] was “inactive” each time. Besides, the Potency result in test [8], in test [9], in [10], in [11], in test [12] and in test [13] was “inactive” in each case. The Potency entry in test [14], in test [15], in test [16], in test [17], in test [19] and in test [20] was “inactive” throughout.
Take `CCCCN(CCCC)N=O`: the Potency result in test [1], in test [2], in test [3], in [4], in [5] and in test [6] was “inactive” each time. The Potency entry in test [7], in test [8], in [9], in test [10], in [11] and in [12] was “inactive” in each case. The Potency entry in test [13], in test [14], in test [15], in test [16], in [17] and in [19] was “inactive” each time. Besides, the Potency entry in test [18] and in test [20] was “inactive” each time.
Regarding `CCCCCCCCCBr`, the Potency entry in test [1], in [2], in test [3], in [4], in test [5] and in [6] was “inactive” each time. For the same compound, the Potency result in test [7], in test [8], in test [9], in test [10], in [11] and in test [12] was “inactive” each time. The Potency entry in [13], in test [14], in test [15], in test [16], in test [17] and in [19] was “inactive” throughout. Further, the Potency result in [18] and in test [20] was “inactive” throughout.
